In all, about 2,000 compounds were measured (“fractional viability relative to vehicle”: median about 0.92, lowest 2% from about 0.11 on). This is one part of a sample in which the lowest values are shown more often than they occur.

The assay relates to TYKNU. Description: fractional viability relative to vehicle; TYKNU is a high-grade serous ovarian cancer line; higher = less growth inhibition. To be noted: 72 h, genotype: OPA1 knockout (sgOPA1 #2). In outline: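 TYKNU control cells or lentiCRISPRv2 knockout derivatives were seeded at 500 cells per well into drug-stamped 384-well plates holding a ~2100-compound library at 2 or 10 μM, in duplicate. Cells were grown at 37 °C in 5% CO2 in RPMI 1640 with 10% FBS, and drug treatment lasted 72 h. Viability was read by Cell Titer Glo luminescence. Duplicate treatment wells were averaged and normalised to duplicate control wells from the same plate position.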

As for `CN1CCN(c2ccc(C(=O)Nc3n[nH]c4ccc(Cc5cc(F)cc(F)c5)cc34)c(NC3CCOCC3)c2)CC1` [Entrectinib (RXDX-101)], the fractional viability is 0.712 (2uM) and 0.113 (10uM).

`O=C(O)CSc1cc(NS(=O)(=O)c2ccc(Br)cc2)c2ccccc2c1O`: the fractional viability stood at 0.835 (2uM) and 0.365 (10uM).

On to `COc1ccc(-c2ccc3ncc4c(c3c2)n(-c2ccc(N3CCNCC3)c(C(F)(F)F)c2)c(=O)n4C)cn1`, for which the fractional viability came out at 0.111 (2uM) and 0.0546 (10uM).

For the molecule `N#C/C(=C\c1ccc(O)c(O)c1)C(=O)NCc1ccccc1` [AG-490 (Tyrphostin B42)], the fractional viability (2uM) was 1.03 and the fractional viability (10uM) came to 1.08.

With `COc1ccc(-c2nc(N3CCOCC3)c3sc(CN(C)c4ncc(C(=O)NO)cn4)cc3n2)cn1`, the fractional viability by setting is: (2uM) 0.118; (10uM) 0.115.

Take `N#Cc1ccc(-c2c(-c3ncn[nH]3)sc(N3CCOCC3)c2C#N)c(F)c1`: the fractional viability runs as follows: (2uM) 0.737; (10uM) 0.572.

On to `C[C@H](NC(=O)[C@@H](O)c1cc(F)cc(F)c1)C(=O)N[C@@H]1C(=O)N(C)c2ccccc2-c2ccccc21`, for which the fractional viability by setting is: (2uM) 1.2; (10uM) 1.02.

With `COc1cc2c(NC3CCN(CC4CCCCC4)CC3)nc(N3CCCN(C(C)C)CC3)nc2cc1OCCCN1CCCCC1`, the fractional viability is, setting by setting: (2uM) 0.786; (10uM) 0.0322.

In the case of `CN(C)C(=O)c1ccc(S(=O)(=O)c2ccc(NC(=O)[C@@](C)(O)C(F)(F)F)c(Cl)c2)cc1`, the fractional viability was determined as 0.83 (2uM) and 0.753 (10uM).

`COc1ccc(C2=N[C@@H](c3ccc(Cl)cc3)[C@@H](c3ccc(Cl)cc3)N2C(=O)N2CCNC(=O)C2)c(OC(C)C)c1` [Nutlin-3] returned a fractional viability (2uM) of 0.858 and a fractional viability (10uM) of 0.623.

Take `CC(=O)Nc1ccccc1` [Acetanilide]: the fractional viability reads like this: (2uM) 0.946; (10uM) 0.905.

Regarding `CC(C)C[C@@H](C=O)NC(=O)[C@H](CC(C)C)NC(=O)[C@H](CC(C)C)NC(=O)OCc1ccccc1`, the fractional viability was found to be 0.236 (2uM) and 0.144 (10uM).

Turning to `O=C(NCc1ccncc1)C12CC3CC(C1)CC(c1ccc(Cl)cc1)(C3)C2`, the fractional viability (2uM) amounted to 1.06 and the fractional viability (10uM) came out at 0.861.

As for `CN(C)c1ccc(C(=C2C=CC(=[N+](C)C)C=C2)c2ccc(N(C)C)cc2)cc1` [Crystal Violet], the fractional viability (2uM) amounted to 0.323 and the fractional viability (10uM) turned out to be 0.0953.

The molecule `COc1ccc2c(c1)CCC1C2CCC2(C)C(NCCCCCCN3C(=O)C=CC3=O)CCC12` (centres undefined) displayed a fractional viability (2uM) of 0.747 and a fractional viability (10uM) of 0.738.

Regarding `O=C(O)c1ccccc1C(=O)Nc1ccc(-c2ccccc2)cc1` [Kartogenin], the fractional viability amounted to 0.838 (2uM) and 0.747 (10uM).

For `COc1ccc(C2=N[C@@H](c3ccc(Cl)cc3)[C@@H](c3ccc(Cl)cc3)N2C(=O)N2CCNC(=O)C2)c(OC(C)C)c1` [Nutlin-3a], the fractional viability (2uM) was 0.481 and the fractional viability (10uM) was 0.367.

On to `Cc1nn(-c2ccccc2)c(C)c1C=NN1CCN(Cc2ccccc2)CC1`, for which the fractional viability worked out at 0.946 (2uM) and 0.905 (10uM).

As for `COc1cc(-c2cc(-c3ccc(N4CCNCC4)cc3)cnc2C)cc(OC)c1OC`, the fractional viability was determined as 0.878 (2uM) and 0.835 (10uM).

For `COc1cc(N2CCC(N)CC2)ccc1Nc1ncc(Cl)c(-c2c[nH]c3ccccc23)n1`, the fractional viability was determined as 0.672 (2uM) and 0.177 (10uM).

Consider `Cc1cc([N+](=O)[O-])ccc1NS(=O)(=O)c1cc(Cl)ccc1Cl`, for which the fractional viability by setting is: (2uM) 0.656; (10uM) 0.476.

As to `COc1ccc(CCNCc2ccc(OCc3ccc(Cl)nc3)c(OC)c2)cc1OC`, the fractional viability reads like this: (2uM) 1.04; (10uM) 0.914.

The values above are taken from the supplement of paper PMC5919970.
